# Assay results: ChEMBL document CHEMBL4513216, “Probing the Open Global Health Chemical Diversity Library for Multistage-Active Starting Points for Next-Generation Antimalarials” (ACS Infect Dis, 2020)
# The campaign covered roughly 69,000 compounds. About 8,600 (12%) showed an effect of 50% or more. What follows is part of a selection rich in strong results, with near analogues and random picks from the rest.
# System: Plasmodium berghei
# Assay: Screen against P. berghei liver stage (PbLuc), transformed with Luciferase, at 10uM
# Format: functional, HepG2
# Conditions: tested at 10 uM
row,Structure (SMILES),INHIBITION [%]
1,C=C(C)CN1CCN(Cc2nccn2C)C(C)C1 (centres undefined),42.45
2,Cc1noc(CNC(=O)C2CSCCC(=O)N2)n1 (centres undefined),61.6
3,COc1ccc2[nH]cc(C3CCN(CCC(N)=O)CC3)c2c1,36.6
4,CCS(=O)(=O)N1CCc2c(cccc2NC(=O)NCCOC)C1,3.95
5,CCn1ncc(S(=O)(=O)N[C@@H]2CC[C@@H](n3ccnc3C)[C@@H]2O)c1C,4.9
6,Cc1nc(CNCc2ccc(N3CCC(CO)CC3)nc2)cs1,-11.6
7,Cc1cnn(CC2CCCN2Cc2nc(N)c3ccccc3n2)c1 (centres undefined),31.2
8,O=C(Nc1ccc(F)cc1)N1CCC2(CCC(=O)N(C3CC3)C2)CC1,31.6
9,O=C(c1ccc(N2CCOCC2)nc1)N1CCCC(n2cccn2)C1 (centres undefined),31.3
10,CC(O)CN1CCN(C(=O)c2cnn(-c3ccc(Cl)cc3)c2)CC1 (centres undefined),16.6
11,O=C(N1CCCCC1)N1CCN(CC(O)c2ccccc2)CC1 (centres undefined),56.4
12,Cc1nc(CNC2CCCN(c3cccnn3)C2)no1 (centres undefined),26.5
13,CSCc1noc(CNC(=O)C2CCN(C(=O)C3CC3)CC2)n1,23
14,Cn1cc(CN2CCCC3(CCN(Cc4cccnc4)C3=O)C2)cn1 (centres undefined),43.2
15,COc1ccc(C(=O)N2CCCC(NC(=O)C(C)C)C2)c(O)c1 (centres undefined),-9.19
16,COc1cccc(CC(=O)N2CCCC(c3nncn3C)C2)c1 (centres undefined),-26.6
17,COc1cc(C)c2c(c1C)C[C@@H](C(C)C(=O)O)CC2 (some centres undefined),10.1
18,CC(C)c1nc(CN2CCN(C(C)c3nc(C4CC4)no3)CC2)no1 (centres undefined),13.5
19,CN(Cc1nnc(C2CC2)o1)C1CCN(CCc2cccs2)C1 (centres undefined),56.7
20,CC(C)(C)CNC(=O)c1ccc(C(=O)O)cn1,11.3
21,CN(CCNC(=O)N1CCN(Cc2ccon2)CC1)C1CCCC1,-6.02
22,Cc1nc2cc(F)cc(C(=O)N3CCN(CCO)CC3)c2nc1C,-24

row,Structure (SMILES),INHIBITION [%]
1,CCn1nc(C)c(CCNC(=O)C2CCCN(C(C)=O)C2)c1C (centres undefined),-20.2
2,CCCc1n[nH]c(C2CN(CCNS(C)(=O)=O)CCO2)n1 (centres undefined),-69
3,O=C(O)c1cc(-c2cccs2)nc2c(Cl)cnn12,47.1
4,Cc1nc(N(C)C)nc(C)c1NC(=O)c1ccco1,-2.74
5,O=C(Cn1cncn1)NCC1(O)CCCc2ccccc21 (centres undefined),10.9
6,O=C1C(NS(=O)(=O)c2ccc(F)cc2)CCN1Cc1ccccc1 (centres undefined),23.5
7,O=c1cc(CN2CCCC2)nc2n1CCCN(S(=O)(=O)C1CC1)C2,29.5
8,COc1nc2c(cc1C(=O)NC(C)Cc1cc(C)n[nH]1)CCC2 (centres undefined),-37.9
9,Cn1cc(CCNC(=O)NCc2nnc3n2CCC3)cn1,59.7
10,N#Cc1ccc(CN2CCCN(C(=O)CCn3cncn3)CC2)cc1,-14.3
11,O=C(CCc1nc(-c2ccsc2)no1)NCC1CCN(C2CC2)C1 (centres undefined),69
12,Cc1cc(C2CCCN(CCCS(C)(=O)=O)C2)n[nH]1 (centres undefined),11.9
13,COc1cc(CNCc2ccnc(N3CCCCC3)c2)cc(OC)c1,80.9
14,COc1ccc(C(C)NCc2nnc(C)s2)cc1F (centres undefined),39.4
15,CN(c1ccc(C(=O)NCCCN2CCCCC2)c(Cl)c1)S(C)(=O)=O,70.4
16,COc1c(C2CCCN2CC(=O)Nc2nc(C)cs2)c(C)nn1C (centres undefined),31.9
17,CC(=O)c1c(C)nn(S(=O)(=O)c2ccc(F)cc2)c1C,53.8
18,Cc1cc(C)n(CCN(C)Cc2c[nH]nc2-c2ccc3c(c2)OCO3)n1,26.7
19,CN1CCc2nc(C3CCCN(S(=O)(=O)N4CCCC4)C3)ncc2C1 (centres undefined),23.325
20,CCN1CCN(C(=O)c2cccn2Cc2ccccc2)CC1,-4.94
21,O=C(CCNC(=O)c1ccoc1)Nc1cc(F)cc(F)c1,54.5
22,COc1ccc(-c2cc(N)ccn2)c(OC)c1OC,61.5

row,Structure (SMILES),INHIBITION [%]
1,COc1ncccc1CNC(=O)c1cc(Cl)ccn1,-22.8
2,COc1ccc(CN2CCC3(CC2)CC(c2cccnc2)CO3)cc1 (centres undefined),15.4
3,COc1ccc(Br)cc1SCCC(N)=O,16.1
4,COc1ccccc1CNC(=O)COc1c(C)n(C)ccc1=O,53.6
5,Cc1ccn(CC(=O)NCCCOc2ccccc2F)c(=O)c1,10.9
6,Cc1n[nH]cc1C(=O)N1CCCC1c1cc[nH]n1 (centres undefined),-26.2
7,N#Cc1ccc(NCc2cccc(OCC3CCCO3)c2)nc1 (centres undefined),53.8
8,CN(C)CCN1CCOCC2(CCCN(C(=O)c3cccc(O)c3)C2)C1 (centres undefined),4.61
9,COc1ccc(N(C)Cc2nc3c(cnn3C)c(=O)[nH]2)cc1OC,35.9
10,CCS(=O)(=O)CCN1CCN(C2CCC(C(C)C)CC2)CC1 (centres undefined),13.8
11,COc1ccc(-c2cn[nH]c2)cc1CNC1CCCC1,9.04
12,Cc1cc(C2CCN(S(=O)(=O)N(C)C)CC2)ccn1,9.05
13,CCCNC(=O)Cn1cc(OC)c(=O)cc1CSc1nc(C)cc(C)n1,-3.83
14,CCc1ncc(CN2CCC3(CCCN(CC4CCC4)C3)C2)cn1 (centres undefined),57.5
15,CS(=O)(=O)c1cc(S(N)(=O)=O)ccc1NCC1CCCO1 (centres undefined),30
16,Cn1nc(Br)c2c(NCCN)ncnc21,15.7
17,COc1cccc(-c2cc(C(=O)NCCn3nc(C)nc3C)[nH]n2)c1,-13.6
18,Cn1cnc(S(=O)(=O)N2CCCc3cccc(F)c32)c1Cl,39.7
19,CCN(C(=O)c1cccc2c1OCO2)c1ccc(Br)cn1,2.65
20,CC(C)NC(=O)NC[C@H]1OC[C@@H](NCc2ccccc2O)[C@@H]1O,4.59
21,Cc1nn(C)c2ncc(CNCCc3ccccn3)cc12,39.7
22,COCCC1(CNC(=O)Nc2ccc(-n3nccn3)cc2)CCC1,-23.3

row,Structure (SMILES),INHIBITION [%]
1,O=C(Nc1cc(F)ccc1OCC1CCCO1)c1ccccn1 (centres undefined),-25.9
2,O=C(c1cc(F)ccc1F)C1CCN(C(=O)c2ccco2)CC1,-98.8
3,Cc1ncc2c(c1-c1noc(-c3cscn3)n1)CCNC2,58.8
4,COCCN1CCOCC12CCN(C(=O)c1c[nH]c3ccccc13)CC2,57.9
5,CC(C)N1CCN(c2ccc3ccc(C(=O)NC4CCCC4)cn23)CC1,-7.28
6,CN1CCN(Cc2ccccc2Oc2cncc(C(N)=O)n2)CC1,4.82
7,COCCC(=O)N1CCC2(COCc3cnc(N4CCOCC4)nc32)C1 (centres undefined),34.7
8,Cc1nc(CC(=O)N2CCN(CCOc3ccccc3)CC2)cs1,21.8
9,Cc1ncsc1CN1C[C@@H]2COC[C@]2(C(=O)NCc2cccnc2)C1,42.1
10,OC(CN1CCN(CC2CCCCC2)CC1)c1ccccc1 (centres undefined),93.8
11,CC(C)c1nc(C2CCCN(C(=O)c3ccc4[nH]nnc4c3)C2)no1 (centres undefined),-6.14
12,O=C(c1cnc(O)cn1)N1CCC(CN2CCOCC2)CC1,-30.3
13,Cc1ccc2nc(CNCCCN3CCCC3)cc(O)c2c1,41.5
14,Cc1cc(C(=O)N2C[C@@H]3CC[C@H]2CN(Cc2ccccn2)C3)nc(N)n1,4.59
15,CCN(CC)C(=O)CSc1nc2cc(C)nc-2c(O)n1Cc1ccco1,26.7
16,CN1CCN(C(=O)c2cc3sccc3n2Cc2ccc(Cl)cc2)CC1,13.9
17,CC(C)CC(=O)N1CCCC2(CC(C(=O)Nc3ccccc3)=NO2)C1 (centres undefined),3.58
18,CC1CN(C(=O)CN(Cc2ccco2)Cc2cccs2)CCO1 (centres undefined),-19.9
19,CNC(=O)[C@@H]1COC[C@H]2CN(C(=O)COc3ccccc3)C[C@H]21,63
20,CC1(C)[C@@H]2CC=C(CN3CCCn4nc(C(=O)O)cc4C3)[C@H]1C2,65.6
21,Cn1cc(CN2CCCC(O)C2)c(-c2ccccc2F)n1 (centres undefined),3.13
22,Cc1cc(=O)[nH]c(=O)n1COCc1ccccc1,13.6

row,Structure (SMILES),INHIBITION [%]
1,NC(=O)N1CCCN(CCc2nc(-c3cccc(Cl)c3)no2)CC1,2.22
2,Cc1cccc(NC(=O)N2CCN(Cc3noc(C4CC4)n3)CC2)c1,46.2
3,c1ncc2c(n1)CN(CC1CCCCO1)CC2 (centres undefined),87.1
4,Cc1ccc(CN2CCc3[nH]nc(C(=O)N(C)C)c3C2)o1,6.27
5,Cc1ccc(Cl)cc1N1CCN(CC(=O)NC(C)c2ccco2)CC1 (centres undefined),26.8
6,CCOc1cc(C)nc(N2CCN(C(=O)c3csnn3)CC2)n1,33.8
7,CN(Cc1cnccn1)S(=O)(=O)c1ccc(C(F)(F)F)nc1,75.5
8,Cc1cccc(CN2CCC3(CCCN(CC(=O)N(C)C)C3)C2)n1 (centres undefined),51.2
9,COCCN1CCn2cc(CNC(=O)c3cnn(C)c3)nc2C1,16.8
10,CCS(=O)(=O)N1C[C@@H]2C[C@H](C(=O)N(C)C)[C@H](C1)O2,22.2
11,Cc1nc(C2CCN(C(C)C)CC2)sc1Br,30.4
12,CNC(=O)C1CCN(c2nccc(CCC(F)(F)F)n2)C1 (centres undefined),50.1
13,Cc1nn(-c2ccccc2)cc1C(=O)N1CCCC(n2ccnc2C)C1 (centres undefined),27.6
14,CN(C)c1nccc(N(C)Cc2ncnn2C)n1,32
15,CC(C)NC(=O)N1Cc2nccn2CC(CN2CCCC2)C1 (centres undefined),73
16,Cc1cncc(C(=O)N2CCC3(CC2)NC(=O)CC3c2ccccc2)c1 (centres undefined),-3.88
17,CCNC(=O)[C@@H]1CCCN1C(=O)c1cccc(CCC(C)(C)O)c1,-26.8
18,CN(C)C(=O)c1ccc(C2CCCN2C(=O)CCC2=NNC(=O)CC2)s1 (centres undefined),56.7
19,O=S(=O)(N1CCCCC1)N1CCc2nc(C3CCNCC3)ncc2C1,22.2
20,CC(C)c1cc(=O)[nH]c(-c2ccccc2CN2CCCCCC2)n1,23.1
21,CCCn1nccc1NC(=O)CN1CCCC1c1cccn1C (centres undefined),25.1
